One experiment concerns the target Hexose transporter 1 (Plasmodium falciparum) (UniProt O97467). The experiment can be described thus: ST_JUDE_LEISH: Cytotoxicity at 2uM final concentration against transgenic Leishmania Mexicana promastigotes LmPfHT that are glucose transport deficient and complemented with the Plasmodium falciparum hexose transporter. Activity is measured by DNA content using SYBR green in vitro. The format is functional.
As to `O=C(/C=C/c1c(Cl)cccc1Cl)NC1CCC(CN2CCC(Cc3cc4ccccc4[nH]3)CC2)CC1` (stereo not drawn), the inhibition (commonly the change of the read-out against control, counted positive when it falls) was 10.2%.
Same read-out and setting: the result for `Oc1ccc(CCNCCCCCCNCCc2ccc(Cl)cc2)c(Cl)c1O` reads -4.06%; that for `COc1ccccc1-c1nc2nc(N)nc(N)c2nc1-c1ccccc1OC`, 1.25%.
Same read-out and setting: to `c1ccc(Oc2ccc(Nc3ccnc(Nc4ccc(OCCN5CCCCC5)cc4)n3)cc2)cc1` belongs 12.8%; to `O=C1CCCN1CCCNCc1cccc(-c2cccc(-c3nc4cc(F)ccc4[nH]3)c2)c1`, 1.31%.
The same measure, in the same setting: the result for `O=C(C=Cc1cccc(F)c1)NC1CCC(CCN2CCc3ccc(-c4cnccn4)cc3CC2)CC1` (stereo not drawn) reads 14.2%.
For `CCc1nc(N)nc(N)c1-c1ccc2c(c1)CCCC2`, the inhibition was determined as 3.35%.
The same measure, in the same setting: the result for `O=C(Oc1ccc(C2CNCCc3c2cc(OC(=O)c2ccc(O)cc2)c(OC(=O)c2ccc(O)cc2)c3Cl)cc1)c1ccc(O)cc1` (stereo not drawn) reads 5.32%; that for `CC(C)Cn1cc(C2CCN(CCN3CCC(CNC(=O)c4ccc(-c5ccc(C#N)cc5)cc4)CC3)CC2)c2ccccc21`, 5.31%; that for `Nc1cccc(CNCc2cccc(-c3cccc(-c4nc5ccccc5[nH]4)c3)c2)c1`, 1.34%.
The same measure, in the same setting: the result for `Cc1cc(CNC(c2ccccc2)C2CCC2)cc(C)c1O` (stereo not drawn) reads 14.3%; that for `CC1CC(C)CN(S(=O)(=O)c2cc(C(=O)Nc3cccc([N+](=O)[O-])c3)ccc2Br)C1` (stereo not drawn), 7.57%.
The same measure, in the same setting: to `CCc1nc2nc(C)cc(Nc3cc(C)cc(C)c3)n2n1` belongs 2.04%; to `Cc1sc2ncnc(Sc3nc4ccccc4[nH]3)c2c1C`, 8.07%.
Consider `O=C(N[C@@H](CC1CCCCC1)C(=O)NC1CCCCCC1)c1ccc(O)c(-c2ccc(Cl)c(Cl)c2)c1`, for which the inhibition was found to be 1.39%.
Same read-out and setting: the result for `O=C(Nc1ccc(C(=O)OCC2CCCCC2)cc1)N[C@@H](Cc1ccc(O)cc1)C(=O)NC1CCN(Cc2ccc(O)cc2)C1` (stereo partly drawn) reads 2.04%; that for `CCCN(c1ccc(C(F)(F)F)cc1[N+](=O)[O-])S(=O)(=O)C(c1ccccc1)c1ccc(C(F)(F)F)cc1[N+](=O)[O-]` (stereo not drawn), 6.88%; that for `COc1ccc(C(=O)CCC(=O)N(CCSC(C)(C)C)Cc2ccc(-c3ccc(CNCCc4ccc(S(C)(=O)=O)cc4)cn3)cc2)cc1F`, 9.03%.
On to `Cc1nc(N)nc(N)c1CCCOc1ccccc1Br`, for which the inhibition was determined as 8.36%.
Same read-out and setting: to `FC(F)(F)c1ccc2[nH]c(-c3cccc(-c4cccc(CN5CCN(c6ccncc6)CC5)c4)c3)nc2c1` belongs 2.18%; to `Cc1cc(N/N=C/c2ccccc2[N+](=O)[O-])c2cc(C(F)(F)F)ccc2n1`, 0.97%; to `Cc1ccc(O)cc1Nc1ccnc2ccc(-c3cccc(CN(C)C)c3)cc12`, -2.77%.
Still for that read-out and setting: to `CN1CCOc2ccc(Nc3nnc(-c4cccc(-c5cccnc5)c4)o3)cc2C1` belongs 2.67%; to `CCC1CN2CCc3c([nH]c4ccc(OC)cc34)C2CC1CC1NCCc2cc(OC)c(OC)cc21` (stereo not drawn), 3.2%.
The same measure, in the same setting: the result for `COc1ccc2nccc([C@@H](O)CN3CCC(NCc4cc5oc(=O)[nH]c5cc4F)CC3)c2c1` reads 0.65%; that for `Nc1nc(N)c2c(ccc3c2ccn3CCCC(F)(F)F)n1`, 20.3%.
As for `O=C(/C=C/c1ccccc1O)N1CCC(CCN2CCC(c3c[nH]c4ccccc34)CC2)CC1`, the inhibition is -3.35%.
Still for that read-out and setting: to `CC(C)c1ccc(-c2nc3cc(Cl)cnc3[nH]2)cc1` belongs 3.85%; to `CN1CCC(NCc2cccc(-c3cccc(S(=O)(=O)NCc4ccccc4)c3)c2)CC1`, -2.65%; to `CN1CCCN(Cc2ccc(-c3cccc(NC(=O)c4ccc(Cl)cc4)c3)cc2)CC1`, 0.88%.
Same read-out and setting: the result for `C=CCN1Cc2c(O)cccc2C(c2ccc(O)c(O)c2)C1` (stereo not drawn) reads 5.18%.
The same measure, in the same setting: to `CCc1cn2c3c(cc(C(=O)N[C@@H](Cc4ccccc4)[C@H](O)CNC4CCCC4)cc13)N(C)S(=O)(=O)CC2` belongs 9.26%.
On to `COc1cc2nc(Nc3ccc4c(c3)OCCO4)nc(N)c2cc1OC`, for which the inhibition was -0.78%.
On the same count and under the same terms, to `Clc1cccc(-c2nc(Nc3ccnc(-c4ccc(CN5CCOCC5)cc4)c3)c3ccccc3n2)c1` belongs 3.91%; to `O=C(NCc1cccc(F)c1)Nc1cccc(-c2cccc(-c3nc4cc(C(F)(F)F)ccc4[nH]3)c2)c1`, 2.8%.
Same read-out and setting: the result for `COc1cccc(NC(=O)NC2CCN(c3ccnc(Nc4ccc(F)cc4)n3)C2)c1` (stereo not drawn) reads 6.07%; that for `COc1cccc(C2=CC(C)(C)Oc3cc(OCCN(C)C)ccc32)c1`, -3.47%.
Turning to `O=C(Nc1ccc(-c2cccc(-c3nc4cc(C(F)(F)F)ccc4[nH]3)c2)cc1)c1ccc(=O)[nH]n1`, the inhibition was found to be 2.75%.
Still for that read-out and setting: to `CCN(CC)CCN(CCCc1ccc(-c2ccc(C(F)(F)F)cc2)cc1)C(=O)Cn1c(CCc2cccc(F)c2F)nc(=O)c2ccccc21` belongs 2.91%.

For the next experiment, the target named is Glucose transporter (Leishmania mexicana) (UniProt O61059). Description: ST_JUDE_LEISH: Cytotoxicity at 2uM final concentration against transgenic Leishmania Mexicana promastigotes LmGT2 that are glucose transport deficient and complemented with the L. Mexicana glucose transporter 2. Activity is measured by DNA content using SYBR green in vitro. It counts as functional.
As to `O=C(/C=C/c1c(Cl)cccc1Cl)NC1CCC(CN2CCC(Cc3cc4ccccc4[nH]3)CC2)CC1` (stereo not drawn), the inhibition was 2.31%.
On to `Oc1ccc(CCNCCCCCCNCCc2ccc(Cl)cc2)c(Cl)c1O`, for which the inhibition was -1.17%.
Turning to `COc1ccccc1-c1nc2nc(N)nc(N)c2nc1-c1ccccc1OC`, the inhibition stood at 1.01%.
Same read-out and setting: the result for `c1ccc(Oc2ccc(Nc3ccnc(Nc4ccc(OCCN5CCCCC5)cc4)n3)cc2)cc1` reads 18.4%; that for `O=C1CCCN1CCCNCc1cccc(-c2cccc(-c3nc4cc(F)ccc4[nH]3)c2)c1`, 0.04%; that for `O=C(C=Cc1cccc(F)c1)NC1CCC(CCN2CCc3ccc(-c4cnccn4)cc3CC2)CC1` (stereo not drawn), 13.1%.
The same measure, in the same setting: to `CCc1nc(N)nc(N)c1-c1ccc2c(c1)CCCC2` belongs 2%; to `O=C(Oc1ccc(C2CNCCc3c2cc(OC(=O)c2ccc(O)cc2)c(OC(=O)c2ccc(O)cc2)c3Cl)cc1)c1ccc(O)cc1` (stereo not drawn), 4.76%; to `CC(C)Cn1cc(C2CCN(CCN3CCC(CNC(=O)c4ccc(-c5ccc(C#N)cc5)cc4)CC3)CC2)c2ccccc21`, 2.53%.
On the same count and under the same terms, the result for `Nc1cccc(CNCc2cccc(-c3cccc(-c4nc5ccccc5[nH]4)c3)c2)c1` reads -0.53%; that for `Cc1cc(CNC(c2ccccc2)C2CCC2)cc(C)c1O` (stereo not drawn), 10.1%; that for `CC1CC(C)CN(S(=O)(=O)c2cc(C(=O)Nc3cccc([N+](=O)[O-])c3)ccc2Br)C1` (stereo not drawn), 5.14%.
Regarding `CCc1nc2nc(C)cc(Nc3cc(C)cc(C)c3)n2n1`, the inhibition worked out at 3.36%.
In the case of `Cc1sc2ncnc(Sc3nc4ccccc4[nH]3)c2c1C`, the inhibition was determined as 3.58%.
Still for that read-out and setting: the result for `O=C(N[C@@H](CC1CCCCC1)C(=O)NC1CCCCCC1)c1ccc(O)c(-c2ccc(Cl)c(Cl)c2)c1` reads 0.88%; that for `O=C(Nc1ccc(C(=O)OCC2CCCCC2)cc1)N[C@@H](Cc1ccc(O)cc1)C(=O)NC1CCN(Cc2ccc(O)cc2)C1` (stereo partly drawn), 3.42%.
Same read-out and setting: to `CCCN(c1ccc(C(F)(F)F)cc1[N+](=O)[O-])S(=O)(=O)C(c1ccccc1)c1ccc(C(F)(F)F)cc1[N+](=O)[O-]` (stereo not drawn) belongs -1.01%; to `COc1ccc(C(=O)CCC(=O)N(CCSC(C)(C)C)Cc2ccc(-c3ccc(CNCCc4ccc(S(C)(=O)=O)cc4)cn3)cc2)cc1F`, 7.07%.
On the same count and under the same terms, the result for `Cc1nc(N)nc(N)c1CCCOc1ccccc1Br` reads 2.57%.
Regarding `FC(F)(F)c1ccc2[nH]c(-c3cccc(-c4cccc(CN5CCN(c6ccncc6)CC5)c4)c3)nc2c1`, the inhibition came out at 3.38%.
On the same count and under the same terms, the result for `Cc1cc(N/N=C/c2ccccc2[N+](=O)[O-])c2cc(C(F)(F)F)ccc2n1` reads 1.45%.
The same measure, in the same setting: to `Cc1ccc(O)cc1Nc1ccnc2ccc(-c3cccc(CN(C)C)c3)cc12` belongs 0.73%.
The same measure, in the same setting: the result for `CN1CCOc2ccc(Nc3nnc(-c4cccc(-c5cccnc5)c4)o3)cc2C1` reads 1.35%.
With `CCC1CN2CCc3c([nH]c4ccc(OC)cc34)C2CC1CC1NCCc2cc(OC)c(OC)cc21` (stereo not drawn), the inhibition was 4.05%.
On the same count and under the same terms, the result for `COc1ccc2nccc([C@@H](O)CN3CCC(NCc4cc5oc(=O)[nH]c5cc4F)CC3)c2c1` reads 2.44%.
Still for that read-out and setting: to `Nc1nc(N)c2c(ccc3c2ccn3CCCC(F)(F)F)n1` belongs 8.28%; to `O=C(/C=C/c1ccccc1O)N1CCC(CCN2CCC(c3c[nH]c4ccccc34)CC2)CC1`, -2.57%; to `CC(C)c1ccc(-c2nc3cc(Cl)cnc3[nH]2)cc1`, 4.06%.
With `CN1CCC(NCc2cccc(-c3cccc(S(=O)(=O)NCc4ccccc4)c3)c2)CC1`, the inhibition was determined as 2.47%.
Still for that read-out and setting: to `CN1CCCN(Cc2ccc(-c3cccc(NC(=O)c4ccc(Cl)cc4)c3)cc2)CC1` belongs 0.76%; to `C=CCN1Cc2c(O)cccc2C(c2ccc(O)c(O)c2)C1` (stereo not drawn), 4.91%.
On the same count and under the same terms, the result for `CCc1cn2c3c(cc(C(=O)N[C@@H](Cc4ccccc4)[C@H](O)CNC4CCCC4)cc13)N(C)S(=O)(=O)CC2` reads 5.93%; that for `COc1cc2nc(Nc3ccc4c(c3)OCCO4)nc(N)c2cc1OC`, 1.75%.
As for `Clc1cccc(-c2nc(Nc3ccnc(-c4ccc(CN5CCOCC5)cc4)c3)c3ccccc3n2)c1`, the inhibition is 3.58%.
On the same count and under the same terms, to `O=C(NCc1cccc(F)c1)Nc1cccc(-c2cccc(-c3nc4cc(C(F)(F)F)ccc4[nH]3)c2)c1` belongs -2.1%; to `COc1cccc(NC(=O)NC2CCN(c3ccnc(Nc4ccc(F)cc4)n3)C2)c1` (stereo not drawn), 3.8%; to `COc1cccc(C2=CC(C)(C)Oc3cc(OCCN(C)C)ccc32)c1`, 4.3%.
Still for that read-out and setting: to `O=C(Nc1ccc(-c2cccc(-c3nc4cc(C(F)(F)F)ccc4[nH]3)c2)cc1)c1ccc(=O)[nH]n1` belongs 2.97%; to `CCN(CC)CCN(CCCc1ccc(-c2ccc(C(F)(F)F)cc2)cc1)C(=O)Cn1c(CCc2cccc(F)c2F)nc(=O)c2ccccc21`, 2.33%.

Values taken from ChEMBL document CHEMBL3433997, “St. Jude Leishmania screening dataset” (2016).
